Compound activity as filed in PubChem.
EWS-Fli inh: EWS/Fli transcriptional activity inhibition; 350,000 tested, 0.67% active; A673 NR0B1-luciferase reporter, viability-normalised; AID 651661; inhibition, % at 12.6 µM;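 active = mean inhibition of at least 50% after viability correction, with every replicate also passing that limit; inconclusive = mean reaches 50% but only one of two replicates passes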;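 also: firefly luciferase signal divided by Alamar Blue viability fluorescence both relative to DMSO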
KKLEB cytotox: counter-screen for CF NF-kB inhibitors: cytotoxicity. KKLEB CF airway cells viability, ATPlite luminescence, overnight; hits give low values; cells stimulated with P. aeruginosa culture filtrate. activity change (cytotoxicity), % at 5 µM. 360,000 tested, 0.36% active;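 active = corrected activity change at or below -50% at 5 µM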
HIF-2a block: blocks HIF-2a reporter activity. 786-0 RCC cells HIF-2a reporter, luciferase luminescence, overnight. inhibition, % at 18.8 µM. 360,000 tested, 0.72% active. AID 624352;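 active = inhibition of the luminescence signal of 40% or more relative to plate controls, in a single-dose primary screen at 18.75 µM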
PAX8 inh HTS: lowers PAX8-driven luciferase in RMG-I cells; RMG-I TPO-luciferase reporter, SteadyGlo, 24 h; inhibition, % at 12.6 µM; 360,000 tested, 1.2% active; AID 652154;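 active = mean replicate inhibition at least 60% with every replicate also reaching 60%; inconclusive = only one of the two criteria is met; inactive = mean below 60% and not all replicates reaching 60%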;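 also: luciferase light reporting Pax8 driven TPO promoter activity; plate controls were median of neutral control wells for no effect and mitoxantrone controls for full effect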
CF NFkB inh: cystic fibrosis NF-kB activation inhibition. AID 588850. inhibition, % at 5 µM. 360,000 tested, 0.86% active. KKLEB NF-kB-GFP reporter, PAF-induced, GFP fluorescence overnight;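 active = at least 50% inhibition at 5 µM, scaled per plate between neutral and stimulator controls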;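 also: PAF is a Pseudomonas aeruginosa culture filtrate used as stimulus; plate controls were PAF-stimulated DMSO wells for no effect and unstimulated DMSO wells for full effect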
CF NFkB conf: CF NF-kB inhibition confirmation, single concentration. shares compounds with CF NFkB inh. KKLEB CF airway cells, PAF-induced NF-kB-GFP fluorescence, overnight. inhibition, % at 5 µM. 1,300 tested, 64% active; in the data active = inhibition above about 40%;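 also: stimulus PAF is a Pseudomonas aeruginosa filtrate and not platelet activating factor; plate controls were DMSO wells with stimulus for no effect and unstimulated DMSO wells for full effect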
Mdm2-MdmX confirm: confirmation of inhibitors of human Mdm2/MdmX interaction, set 2. shares compounds with HIF-2a block. SaOS-2 split-luciferase Mdm2/MdmX complementation, luminescence. inhibition, % at 8 µM. 740 tested, 99% active. AID 504601;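 active = mean inhibition of the luminescence signal across two replicates at or above 26 percent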
Target sequence (O15151 whole entry, looked up): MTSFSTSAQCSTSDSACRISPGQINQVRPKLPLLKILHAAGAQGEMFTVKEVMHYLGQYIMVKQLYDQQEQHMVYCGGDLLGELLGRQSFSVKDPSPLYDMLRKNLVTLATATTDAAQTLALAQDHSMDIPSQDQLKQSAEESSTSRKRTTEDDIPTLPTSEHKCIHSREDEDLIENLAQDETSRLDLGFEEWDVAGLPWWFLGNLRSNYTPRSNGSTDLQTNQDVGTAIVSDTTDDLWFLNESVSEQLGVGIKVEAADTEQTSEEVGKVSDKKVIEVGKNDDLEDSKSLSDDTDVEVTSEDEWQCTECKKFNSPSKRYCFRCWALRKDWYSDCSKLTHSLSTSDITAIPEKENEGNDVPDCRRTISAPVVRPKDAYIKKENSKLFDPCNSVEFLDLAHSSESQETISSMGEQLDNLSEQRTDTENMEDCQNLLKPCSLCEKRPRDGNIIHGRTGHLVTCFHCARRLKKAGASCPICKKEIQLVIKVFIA
Target sequence (Q00987 whole entry, looked up): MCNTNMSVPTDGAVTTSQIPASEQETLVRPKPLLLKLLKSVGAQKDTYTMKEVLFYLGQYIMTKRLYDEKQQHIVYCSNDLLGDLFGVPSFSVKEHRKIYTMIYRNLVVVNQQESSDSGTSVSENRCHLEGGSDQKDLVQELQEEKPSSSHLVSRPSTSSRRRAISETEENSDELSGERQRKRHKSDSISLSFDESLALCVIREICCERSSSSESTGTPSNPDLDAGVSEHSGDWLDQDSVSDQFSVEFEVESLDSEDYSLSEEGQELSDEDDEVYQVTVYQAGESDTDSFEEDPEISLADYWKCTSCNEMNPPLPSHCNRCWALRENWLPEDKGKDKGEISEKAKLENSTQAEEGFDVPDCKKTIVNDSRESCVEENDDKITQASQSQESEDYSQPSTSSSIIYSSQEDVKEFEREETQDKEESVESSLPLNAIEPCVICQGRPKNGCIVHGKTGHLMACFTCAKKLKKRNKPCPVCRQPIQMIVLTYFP
HIF-2a inh conf: HIF-2a inhibition, single concentration confirmation | 1,800 tested, 56% active | shares compounds with HIF-2a block | inhibition, % at 18.8 µM | 786-0 RCC cells, HIF-2a luciferase reporter luminescence, overnight;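 active = mean inhibition across four replicates of at least 40 percent at the single tested concentration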
HIF-1a counter: inhibits HIF-1a reporter, a counter-screen for HIF-2a inhibitors; MiaPaCa-2 HIF-1a luciferase reporter, desferoxamine, overnight; inhibition, % at 18.8 µM; shares compounds with HIF-2a block; 1,800 tested, 72% active;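 active = mean inhibition of the reporter signal across four replicates at the single tested dose of 50% or more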
Active calls of the source: *; ? = inconclusive; / = no result given. Only some compounds are listed: those with a hit (about 2.1% of all), similar ones and a draw of the others.

SMILES	EWS-Fli inh	KKLEB cytotox	HIF-2a block	PAX8 inh HTS	CF NFkB inh	CF NFkB conf	HIF-2a inh conf	HIF-1a counter	others
CC1CCN(CC(CS(=O)(=O)c2ccc([N+](=O)[O-])cc2)N2CCC(C)CC2)CC1 (stereo not given)	15.5	-42.3	92.8*	14.1	96.5*	88.0*	23.8	106.9*	Mdm2-MdmX confirm=103.2*
CCOC(=O)c1c(C)[nH]c(C(=O)COC(=O)c2[nH]c(C)c(C(C)=O)c2C)c1C	/	7.2	13.1	/	-2.8	/	/	/
CCOC(=O)/C=C/C(=O)Nc1ccccc1-c1ccccc1NC(=O)/C=C/C(=O)OCC	17.8	-3.8	54.8*	14.4	56.3*	-33.9	14.2	44.9
C[C@@H]1CN([C@@H](C)CO)C(=O)c2cc(C#Cc3ccccn3)cnc2O[C@H]1CN(C)C(=O)c1ccccn1	0.1	/	/	/	/	/	/	/
COC(=O)c1cc(=O)n(Cc2ccc(OC)c(OC)c2)c(=Nc2ccc(F)cc2)s1	3.5	-20.7	70.0*	41.0	54.1*	-86.0	68.2*	102.1*
CO[C@@H]1CN(C)C(=O)c2ccc(NS(C)(=O)=O)cc2OC[C@H](C)N(Cc2nccs2)C[C@@H]1C	11.4	/	/	-13.8	/	/	/	/
COc1ccc(-c2c(C#N)c(N)nc(Sc3ccc(Cl)cc3)c2C#N)cc1	13.4	-32.3	13.7	35.6	33.4	/	/	/
Cc1ccccc1NC(=O)COC(=O)c1ccc(S(C)(=O)=O)c([N+](=O)[O-])c1	10.3	-20.0	92.6*	?	52.6*	26.9	14.9	-0.4
CC(C)Cc1nc2oc3c(NCc4cccnc4)ncnc3c2c2c1CCC2	/	-14.6	18.4	/	25.7	/	/	/
c1cncc(CNc2ncnc3ccc(-c4ccoc4)cc23)c1	-12.7	0.3	11.1	-18.2	79.9*	88.1*	/	/	Mdm2-MdmX confirm=87.0*
CC(=O)Oc1ccc(/C=C2/Oc3ccccc3C2=O)cc1	-6.8	1.5	-8.1	0.1	-15.2	/	/	/
COc1ccc(S(=O)(=O)N2CCCCC2)cc1NC(=O)c1ccc([N+](=O)[O-])o1	27.0	-0.6	53.4*	14.9	74.8*	-9.2	8.9	76.5*
C[C@H]1CN([C@@H](C)CO)C(=O)Cc2cc(NC(=O)C3CC3)ccc2O[C@@H]1CN(C)Cc1ccccc1	-3.3	/	/	3.0	/	/	/	/
Cn1c(SC2=CS(=O)(=O)c3ccccc32)nc2ccccc21	/	-26.6	90.8*	/	91.3*	97.8*	-9.1	77.0*
CC(C)NC(=O)N1C[C@H]2[C@@H](c3ccccc31)[C@H](CO)N2C(=O)c1cccnc1	-3.1	/	/	-6.9	/	/	/	/
CCCCC(=O)NC(c1cccc([N+](=O)[O-])c1)c1ccc2cccnc2c1O (stereo not given)	28.3	-22.2	8.9	51.2	-0.8	/	/	/
O=[N+]([O-])C1C(c2ccccc2)C12c1ccccc1-c1ccccc12 (stereo not given)	/	-32.1	49.1*	/	67.9*	46.3*	42.6*	-10.7
O=C(c1ccc(S(=O)(=O)c2ccc(F)cc2)c([N+](=O)[O-])c1)N1CCCCCC1	-13.9	-20.8	52.9*	-24.2	54.3*	38.8	3.3	49.1
CCC(=O)N[C@@H]1CC[C@H](CCn2cc(-c3cccc(OC)c3)nn2)O[C@@H]1CO	-10.8	/	/	-1.9	/	/	/	/
Cc1csc(CNc2ncnc3ccc(-c4ccoc4)cc23)c1	3.9	-19.7	-2.4	-8.6	71.4*	83.1*	/	/	Mdm2-MdmX confirm=87.0*
Cc1[nH]c2ccccc2c(=O)c1C(=O)/C=C/c1ccccc1	49.5	-27.8	90.3*	103.2*	60.5*	46.2*	85.3*	105.4*	Mdm2-MdmX confirm=102.7*
Cn1nnnc1Sc1ncnc2scc(-c3ccc(C#N)cc3)c12	21.3	-48.0	90.5*	72.1*	77.1*	2.9	94.3*	107.2*	Mdm2-MdmX confirm=103.0*
N/C(=N\OC(=O)c1ccc2ccccc2c1)c1ccncc1	-15.5	3.8	-256.0	-112.2	-6.8	/	/	/
COc1ccc(-c2cn[nH]c2-c2ccc(OCc3ccccc3)cc2O)cc1	2.3	-13.8	10.4	-8.2	70.0*	88.7*	/	/	Mdm2-MdmX confirm=90.0*
CC(=Cc1ccccc1)C=C1SC(=S)N(CCCC(=O)Nc2ccc(C(=O)O)cc2)C1=O	-42.5	21.8	-23.4	5.6	16.2	/	/	/
SMILES	EWS-Fli inh	KKLEB cytotox	HIF-2a block	PAX8 inh HTS	CF NFkB inh	CF NFkB conf	HIF-2a inh conf	HIF-1a counter	others
COc1ccc(Cl)cc1NC(=O)CN(C)CC(=O)Nc1ccc(Br)cc1	-1.1	-10.7	6.3	4.2	-21.0	/	/	/
O=C(N[C@@H]1CC[C@H](CCNS(=O)(=O)c2ccc(F)cc2)O[C@H]1CO)c1cnccn1	2.7	/	/	-3.2	/	/	/	/
O=C(Cc1ccncc1)NCC[C@H]1CC[C@H](NC(=O)Nc2cccc(F)c2)[C@@H](CO)O1	1.9	/	/	-1.9	/	/	/	/
CC(=O)N1CCN(c2ccc(NC(=O)c3ccc([N+](=O)[O-])o3)cc2Cl)CC1	49.6	-26.6	88.2*	101.5*	62.3*	8.2	52.1*	82.8*
C[C@@H]1CN([C@@H](C)CO)C(=O)Cc2cc(NC(=O)Cn3cnnn3)ccc2O[C@@H]1CN(C)Cc1ccc(Cl)c(Cl)c1	-8.0	/	/	-7.6	/	/	/	/
Brc1ccc2ncnc(NCc3ccccc3)c2c1	/	-38.0	24.6	/	74.9*	81.0*	/	/	Mdm2-MdmX confirm=89.9*
O=C(NCc1ccccc1)c1nc(S(=O)(=O)Cc2ccccc2)ncc1Cl	/	-29.8	84.7*	20.0	87.4*	65.9*	90.5*	70.1*
COc1ccc(CNC(=O)c2nc(S(=O)(=O)Cc3ccccc3)ncc2Cl)cc1	/	-20.5	90.7*	36.1	89.5*	70.8*	63.0*	35.5
Cn1nnnc1Sc1ncnc2scc(-c3cccc(F)c3)c12	29.4	-16.7	74.9*	104.7*	65.8*	29.2	53.7*	104.0*	Mdm2-MdmX confirm=103.0*
COC(=O)c1ccc2c(c1)C(C)(C)C(/C=C/c1ccccc1O)=[N+]2C	/	-38.7	95.5*	/	64.0*	96.6*	98.8*	105.0*	Mdm2-MdmX confirm=103.5*
CN1c2ccc(C#Cc3cccnc3)cc2[C@@H]2[C@@H](CCN2C(=O)c2cccc(F)c2)[C@H]1CO	15.2	/	/	-5.7	/	/	/	/
Cc1ccccc1N1CCN(c2ncnc3scc(-c4cccs4)c23)CC1	/	-6.9	16.5	19.1	17.2	/	/	/
CO[C@H]1CN(C)C(=O)c2ccc(NS(=O)(=O)c3ccccc3C)cc2OC[C@H](C)NC[C@@H]1C	-5.2	/	/	/	/	/	/	/
